In the library only some 8.3% were active in any assay of this set; here they are far more common.
Giardia FBPA inh = qHTS Assay for Inhibitors of Fructose-1,6-bisphosphate Aldolase from Giardia Lamblia; A8B2U2; purified Giardia FBPA; Potency, µM (titrated, usually from 59.6 µM), inactives show at the top dose activity, negative = inhibition, hits mostly inhibitors; 290,000 tested, 0.71% active; AID 2451, 2010; also: potency is read from the fitted curve at half-maximal effect; nearly all actives have a fitted effect of over 55% in size
Target sequence (A8B2U2 whole entry, looked up): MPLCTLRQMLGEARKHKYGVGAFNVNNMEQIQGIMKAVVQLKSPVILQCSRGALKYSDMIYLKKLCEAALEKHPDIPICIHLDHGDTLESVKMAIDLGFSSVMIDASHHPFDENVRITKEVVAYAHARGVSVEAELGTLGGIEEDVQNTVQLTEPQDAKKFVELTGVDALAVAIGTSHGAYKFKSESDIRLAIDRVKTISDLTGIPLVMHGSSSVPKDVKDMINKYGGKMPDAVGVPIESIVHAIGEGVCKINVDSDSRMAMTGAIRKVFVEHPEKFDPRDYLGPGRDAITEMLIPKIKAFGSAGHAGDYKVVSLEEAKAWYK
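40 nM FBPA preincubated 10 min at RT with compound (up to 57.5 uM final), then substrate plus GAPDH/TPI/NAD/arsenate coupling and diaphorase/resazurin added. Fluorescence read after 20 min at RT, 525/598 nm.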
HCV inh = qHTS Assay for Inhibitors of Hepatitis C Virus (HCV). Huh7.5.1 HCVcc-Cre infection, luciferase reporter, 44 h. Potency, µM (doses to about 41.8 µM), for inactives: at the top dose activity change, negative = inhibition, actives largely listed as inhibitors. 340,000 tested, 3.4% active; also: potency is read from the fitted curve at half-maximal effect
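Reporter virus HCVcc-Cre (~0.5 moi) infects cells exposed to compound; seeding density 1,000 cells/well with 4 h settling beforehand. Luminescence, 15 sec read, taken 44 h post-infection following a 15 min RT substrate incubation.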
HCMV inh = qHTS Assay for inhibitors of the human cytomegalovirus (HCMV) | HFF cells, HCMV-luciferase reporter, 72 h; hits give low values | activity change, negative = inhibition, % at 57.5 µM | 410,000 tested, 4.5% active; in the data active = activity change below about -60%; inconclusive = no clear call, values can overlap the other calls; inactive = above about -39%
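Inhibition of viral replication was scored as loss of reporter luminescence in HFFs infected with HCMV-luciferase (MOI 1 PFU/cell) for 72 h; compounds tested at 2 doses, normalized to buffer and Salinomycin controls.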
MARV entry inh = qHTS for inhibitors of binding or entry into cells for Marburg Virus; 300,000 tested, 1.8% active; Potency, µM (series often up to 37.8 µM), for the others: at the top dose activity change, negative = inhibition, actives largely listed as inhibitors; Marburg virus pseudotyped entry inhibition, cell reporter; AID 540276, 2011; calls by dose curve; tested in HEK293 cells; also: potency is read from the fitted curve at half-maximal effect
FMDV antiviral = High Throughput Screening for Foot and Mouth Disease Virus Antivirals | FMDV antiviral cell-based qHTS | Potency, µM (doses to about 57.9 µM), without a hit: at the top dose activity change, negative = inhibition, hits mostly inhibitors | 410,000 tested, 1.2% active; calls by dose curve; tested in HEK293T cells; also: read-out not given here; potency is read from the fitted curve at half-maximal effect; nearly all actives have a fitted effect of over 45% in size
LASV entry inh = qHTS for Inhibitors of binding or entry into cells for Lassa Virus. Lassa virus pseudotype entry inhibition, cell reporter. Potency, µM (titrated, usually from 37.9 µM), without a hit: at the top dose activity change, negative = inhibition, most hits filed as inhibitors. 300,000 tested, 1.2% active. AID 540256, 2011; calls by dose curve; tested in HEK293 cells; also: potency is read from the fitted curve at half-maximal effect; nearly all actives have a fitted effect of over 50% in size
An asterisk follows results filed as active; ? = inconclusive; . = no result shown; ! = repeats disagree; [ ] = another dose, or the depositor's remark. Unless noted, calls follow the shape of the dose curve; as a rule, active = well fitted curve in the direction sought with a large enough effect; inconclusive = small, poorly fitted or top-dose-only effect, or another doubt; inactive = no such curve, though single readings can be large; an effect the other way counts as inactive or inconclusive. % is scaled to controls: 0 for no effect and ±100 for the full control effect.

SMILES | Giardia FBPA inh | HCV inh | HCMV inh | MARV entry inh | FMDV antiviral | LASV entry inh
O=C1/C(=C\c2cccnc2)CCc2ccccc21 | 0.1% | -1.2% | ? | 9.2% | -16.3% | 0.2%
CCN1CCCC1CNC(=O)c1ccc2c(c1)NC(=O)/C(=C\c1ccc(OC)c(OC)c1)S2 (centres undefined) | . | 0.794µM* | 0.0 | . | -16.2% | .
Cc1cc(C)cc(OCc2nc3ncc(Br)cc3[nH]2)c1 | . | ? | -62.5* | ? | -21.2% | ?
CCOc1ccc(C(=O)/C=C/c2cn(CN3CCN(C)CC3)c3ccccc23)cc1 | -1.6% | ? | 1.6 | -24.9% | 69.1% | -5.0%
CCCSc1oc(-c2cccs2)nc1S(=O)(=O)c1ccc(C)cc1 | . | . | -24.0 | -8.7%[46.1 µM] | 16.9% | 10.3%[46.1 µM]
O=C(c1ccc(Cl)cc1)C(CN1CCCC1)c1ccccc1 (centres undefined) | ? | ? | -101.0* | . | 25.1µM* | .
COc1ccc(CCNC(=O)C(=O)NCC2CCCN2S(=O)(=O)c2cc(C)ccc2C)cc1 (centres undefined) | . | ? | -7.1 | ? | ? | 11.2µM*
COc1ccc(OC(C)C(=O)NCc2nc(-c3cccc(C)c3)no2)cc1 (centres undefined) | . | . | -11.4 | -0.4%[46.1 µM] | 0.0% | ?
CCCCS(=O)(=O)c1oc(-c2ccc(F)cc2)nc1S(=O)(=O)c1ccc(C)cc1 | . | . | -99.9* | 10µM* | 28.2µM* | ?
O=C(NNc1c2ccccc2nc2ccccc12)c1ccccc1Cl | 7.4% | 4.47µM* | -25.3 | . | -17.4% | .
c1ccc(-c2nn[nH]n2)c(Nc2cccc3c2CCCC3)c1 | 19.0% | . | . | . | . | .
Cc1ccccc1N1C(=O)[C@@H]2[C@H](ON(c3ccccc3)[C@H]2c2ccncc2)C1=O | . | . | . | -6.2% | . | .
Cc1n[nH]c(=S)n1Cc1ccccc1 | -26.1% | 18.9% | -82.2* | . | -7.4% | .
CCOC(=O)C1=C(c2ccccc2)NC(=O)NC1c1ccc(O)c(Cl)c1 (centres undefined) | 0.5% | 0.4% | -101.6* | . | 8.91µM* | .
CC(c1ccc(Cl)cc1)N(CCN(C)C)c1ccccn1 (centres undefined) | . | . | -19.0 | . | . | .
CCOC(=O)c1[nH]c(C)c(C(=O)N2CCc3ccccc32)c1C | 0.3% | ? | -91.7* | ? | -11.1% | ?
C[C@@H]1C=CC(=O)O[C@@H]1c1ccc(C(F)(F)F)cc1 | 1.1% | . | . | . | . | .
C(=N\Nc1nc2ccccc2[nH]1)/c1cccc2cccnc12 | -27.0% | 3.98µM* | -100.9* | . | 41.1% | .
COc1cc(/C(C)=N/NC(=S)NC(C)C)cc(OC)c1OC | -11.7% | -6.8% | -102.3* | ? | -26.7% | -17.8%
NC(=O)c1ccc[n+](CC(=O)c2ccccc2)c1 | -7.9% | 0.562µM* | -5.6 | ? | -19.8% | 9.7%[46.1 µM]
Cc1nc(N)sc1-c1csc(Nc2ncccn2)n1 | -27.5% | ? | -77.1* | ? | 0.0% | 2.9%
CCCCn1c(NC(=O)C2CCCCC2)nc2ccccc21 | ? | 12.6µM* | 15.2 | ? | 0.0% | -29.4%
Oc1ccccc1Oc1ncc(Br)c(N2CCOCC2)n1 | 5.8% | -23.0% | 39.3 | -16.4% | -28.8% | 17.5%
CCn1c(CSCc2ccccc2)n[nH]c1=S | -1.7% | 23.0% | -73.1* | 1.2%[46.1 µM] | -7.7% | -11.6%
C=CCCC1CN(Cc2ccc(OC)cc2)S(=O)(=O)c2c(cccc2N(C)S(=O)(=O)c2ccc(C)cc2)O1 (centres undefined) | . | . | -18.5 | . | . | .
SMILES | Giardia FBPA inh | HCV inh | HCMV inh | MARV entry inh | FMDV antiviral | LASV entry inh
CN(C)c1ccc(NC(=O)Nc2csc3ccccc23)cc1 | ? | -29.3% | -36.0 | ? | 13.2% | -29.0%[46.1 µM]
CS(=O)(=O)N(CC(=O)N/N=C/c1cccc2c1OCCO2)c1ccccc1Br | 0.1% | 2.7% | 5.4 | -7.1% | -14.7% | 8.7%
CCCCn1c(N2CCC(Cc3ccccc3)CC2)nc2c1c(=O)[nH]c(=O)n2C | -4.2% | 35.5µM* | -28.2 | ? | 28.2µM* | ?
Cc1ccc2nc(C3CCN(C(=O)NCc4ccccc4)CC3)[nH]c2c1 | 0.5% | . | -88.2* | 10.7% | 1.9% | -16.9%[14.3 µM]
Cc1cc(C)nc(SC(C(=O)O)c2ccccc2)n1 (centres undefined) | -1.2% | 8.4% | 1.0 | 17.6% | 1.9% | 18.0%
Cc1nc2sccn2c(=O)c1S(=O)(=O)N1CCN(c2ccc(F)cc2)CC1 | 1.1% | -6.1% | 8.3 | . | -7.8% | 2.0%[46.1 µM]
Cc1cccc(NC(=S)N(C)Cc2cn(C)c3ccccc23)c1 | -4.1% | -25.4% | -68.3* | -4.7% | 5.5% | ?
N#CC1(NC(=O)CN2C(=O)c3ccccc3C2=O)CCCCC1 | . | 13.6% | -14.5 | . | -2.8% | .
COc1ccc2cc(S(=O)(=O)c3ccccc3F)c(=O)oc2c1 | . | . | -11.6 | -21.2%[46.1 µM] | -3.5% | ?
COC(=O)c1c(C)oc2ccc(N(C(=O)c3ccncc3)S(=O)(=O)c3ccc(Br)cc3)cc12 | . | . | -27.6 | . | -19.0% | ?
Cc1ccc(S(=O)(=O)N(C(=O)c2ccncc2)c2ccc(OC(=O)c3ccncc3)cc2)cc1 | 0.1% | 4.4% | -67.5* | -32.8% | -20.5% | -18.0%
COc1ccc(-c2noc3ccccc23)cc1 | . | . | 3.6 | . | . | .
CC(=O)OCC1(C)CN(c2ccccc2)NC1=O (centres undefined) | ? | -1.2% | -62.1* | . | 7.2% | .
O=C(O)c1ccc([N+](=O)[O-])c(CS(=O)(=O)c2ccccc2)c1 | 4.8% | -0.8% | -27.5 | 7.5% | -12.6% | -12.1%
Fc1ccc(-c2nc(Nc3ccc(F)c(Cl)c3)nc3c2COc2ccccc2-3)cc1 | . | . | -16.7 | ? | -5.6% | ?
COc1cccc(N/C(SCc2cccc([N+](=O)[O-])c2)=C(/C#N)C(N)=O)c1 | ? | -15.4% | -2.3 | ? | 35.5µM* | ?
Cc1ccc(NC(=O)Cn2c(-c3ccc(F)cc3)cnc2SCC(=O)Nc2c(C)cccc2C)cc1 | 10.3% | 0.8% | -77.7* | ? | -19.8% | ?
CCCCNc1cccc2c1S(=O)(=O)N[C@H](Cc1ccccc1)CO2 | . | . | -9.9 | . | . | -4.4%[46.1 µM]
COc1ccccc1CCC(=O)Nc1cccc(S(=O)(=O)N2CCCCCC2)c1 | . | 10µM* | 9.0 | -11.7% | 7.6% | -4.7%
Cc1nnc(SCC(=O)N/N=C/c2ccc(-c3ccc(C)c(Cl)c3)o2)s1 | -5.2% | 0.9% | -65.2* | -24.9% | -24.1% | ?

High-throughput results deposited in PubChem by National Center for Advancing Translational Sciences (NCATS).
